# Measurements: PubChem BioAssay (NCI)
# About 83,000 compounds went through this panel and 20% of them were active in at least one assay; those are over-represented in the sample as a whole.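 Assay: single dose, 48 h. Readout: percent growth (0 = no net growth; negative = cell death). Active: <10.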 Activity calls are given as the source filed them.
# Test system: HCC-2998 colon
# Assay: NCI-60 one-dose screen, 48 h (100 = growth as untreated, 0 = no growth, -100 = all killed)
# Conditions: 10 µM unless noted
row,Structure (SMILES),growth
1,Cc1ccc2c(c1)nc(-c1ccccc1)n2CC(=O)N=Nc1c(O)[nH]c2ccc(Br)cc12,-72% (active)
2,C=CC(=O)Nc1ccc(C)c(Oc2ccc(Cl)cc2)c1,58.4% (inactive)
3,COc1cc2oc(-c3cccc(C(=O)Nc4cccc([N+](=O)[O-])c4)c3)cc(=O)c2c(OC)c1OC,32.6% (inactive)
4,COc1ccc2oc3c4[nH]c5ccccc5c4c4c(c3c2c1)C(=O)N(C(=O)OC(C)(C)C)C4=O,23.2% (inactive)
5,CC(=O)OC[C@@]1(C)C2CC[C@]3(C)C(CC=C4C5CC(C)(C)CC[C@]5(C(=O)Nc5ccc(F)cc5)CC[C@]43C)[C@@]2(C)C[C@@H](OC(C)=O)[C@@H]1OC(C)=O (stereo partly drawn),48.6% (inactive)
6,CC1(C)CC[C@]2(C(=O)O)CC[C@]3(C)C(=CCC4[C@@]5(C)C[C@@H](O)[C@@H]6OC(c7ccccc7Br)OC[C@@]6(C)C5CC[C@]43C)C2C1 (stereo partly drawn),18.8% (inactive)
7,Nc1nc(C(F)(F)F)cs1,105% (inactive)

# Test system: KM12 colon
# Assay: as above
# Conditions: 10 µM unless noted
row,Structure (SMILES),growth
1,CC1(C)CC[C@]2(C(=O)O)CC[C@]3(C)C(=CCC4[C@@]5(C)C[C@@H](O)[C@@H]6OC(c7cccc(Br)c7)OC[C@@]6(C)C5CC[C@]43C)C2C1 (stereo partly drawn),20.8% (inactive)
2,CCOC(=O)/C=C/c1cccc2c1C(=O)NC(C)(c1cc3cc(Br)ccc3oc1=O)N2 (stereo not drawn),41.1% (inactive)
3,COc1cc(OC)c2c3nc4cc(C)c(C)cc4nc3n(CCN(C)C)c2c1,84.7% (inactive)
4,COc1ccc(N2N=C(c3ccc4c(c3)OCO4)CC2c2cccc(NC(=O)CCCNS(=O)(=O)c3ccc(F)cc3)c2)cc1 (stereo not drawn),41.3% (inactive)
5,Cc1ccc(NC(=O)CN2CCN(c3ncnc4c3cnn4-c3ccccc3)CC2)cc1,89.9% (inactive)
6,CN(C)CCn1c2ccccc2c2nc3cc4ccccc4cc3nc21,4.87% (active)
7,Cc1ccc(C2CC(c3ccc(S(=O)(=O)NCCNc4nc(Nc5ccc(F)cc5)nc(N(C)C)n4)cc3)=Nc3c(N)nc(N)nc3N2)cc1 (stereo not drawn),40.9% (inactive)
8,O=c1onc(-c2cc3ccccc3nc2Cl)n1-c1cccc2ccccc12,44.2% (inactive)
9,CCCS(=O)(=O)N1CCCC(C(=O)Nc2nc3ccc(NC(=O)c4ccc(F)c(OC)c4F)cc3s2)C1 (stereo not drawn),41.3% (inactive)
10,CN(C)c1nc(NCCNS(=O)(=O)c2ccc(C(=O)/C=C/c3ccc(F)cc3)cc2)nc(Nc2ccc(F)cc2)n1,-93.6% (active)
11,O=C(CCN1C(=O)/C(=C/c2ccc(F)cc2)SC1=S)N1CCOCC1,76% (inactive)
12,O=c1[nH]c2ccccc2cc1CSc1nccc(-c2ccc3ccccc3c2)n1,69.6% (inactive)
13,CC(=O)Nc1ccc(-n2cnc3ccc(-c4ccc(O)cc4)cc32)cc1,17.8% (inactive)
14,CC(C)Sc1nc(NCCc2c[nH]c3ccccc23)c(C#N)c(-c2ccc(F)cc2)n1,15.7% (inactive)
15,CC(=O)c1c(N)c(C#N)cn1-c1ccc(Cl)cc1Cl,95.8% (inactive)
16,C#CCOc1ccc(/C=N/Nc2nc(-c3ccc(Cl)cc3)cs2)cc1OC,61.8% (inactive)
17,C/C(=N\N=C1/C(=O)Nc2ccc(Cl)cc21)c1ccc2c(c1)Nc1ccccc1S2,-79.3% (active)
18,CC12CC[C@@H]3[C@]4(C)COC(c5c(F)cccc5F)O[C@@H]4CC[C@@]3(C)[C@@H]1CC(C1=CCOC1=O)O2 (stereo partly drawn),72.6% (inactive)
19,NC(=S)Nc1cccc(NC(N)=S)c1,87.6% (inactive)
20,Cc1ccc([C@H]2C(C(=O)c3ccc(Cl)cc3)C3(N[C@@H]2c2ccccc2)C(=O)Nc2ccc(Br)cc23)cc1 (stereo partly drawn),39% (inactive)
21,CC(=O)OC[C@@]1(C)C2CC[C@]3(C)C(CC=C4C5CC(C)(C)CC[C@]5(C(=O)Nc5cccc(C)c5)CC[C@]43C)[C@@]2(C)C[C@@H](OC(C)=O)[C@@H]1OC(C)=O (stereo partly drawn),48.7% (inactive)
22,CCCSc1nc(NCCc2c[nH]c3ccccc23)c(C#N)c(-c2ccc(F)cc2)n1,31.3% (inactive)
23,Clc1ccc(-c2ccc(OCCCN3CCN(c4ccncc4)CC3)cc2)cc1,61.4% (inactive)
24,COc1ccc(C2(SCCNCc3cc(N(C)C)ccn3)c3ccccc3C=Cc3ccccc32)cc1,13.9% (inactive)
25,COc1ccc(C2=NN(C(C)=O)C(c3ccc(OCc4ccc(Cl)cc4)c(OC)c3)C2)cc1OC (stereo not drawn),39% (inactive)
26,CCN(CC)c1ccc(/C=N/Nc2nc(-c3ccc(C)cc3)cs2)c(O)c1,94.6% (inactive)
